{"source": "PubChem BioAssay (NCI)", "note": "About 79,000 compounds went through this panel and 15% of them were active in at least one assay; those are over-represented in the sample as a whole. Active and inactive are the calls of the source. Cut-off read from the data, not from the text of the source: active = growth inhibition above about 70%; inactive = the rest.", "data": [{"assay": "NCI Yeast Anticancer Drug Screen. Data for the mlh1 rad18 strain (AID 175)", "settings": "S. cerevisiae mlh1 rad18 strain growth inhibition; at 50.0 µM; hits give high values", "summary_of_the_method": "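Genetically defined yeast (DNA repair-deficient) exposed to compounds; growth inhibition determined relative to vehicle.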", "values": [{"compound": "CCCCC/C(C)=C(\\C#N)C(=O)OC", "growth inhibition": "-27.4% (inactive)"}, {"compound": "CCOC(=O)CC(C)C(C(=O)OCC)C(=O)OCC", "note": "(stereo not drawn)", "growth inhibition": "14% (inactive)"}, {"compound": "CC(=O)c1sc2c(c1OC(=O)c1ccco1)c(=O)n(-c1ccccc1)c(=S)n2-c1ccccc1", "growth inhibition": "33.9% (inactive)"}, {"compound": "COc1nc2c(c(O)c(C)c(=O)n2OC2OCC(OC(C)=O)C(OC(C)=O)C2OC(C)=O)c(=O)n1C", "note": "(stereo not drawn)", "growth inhibition": "-20.8% (inactive)"}, {"compound": "Cn1c2ccccc2c2oc(CO)cc(=O)c21", "growth inhibition": "19.3% (inactive)"}, {"compound": "CCN(C=O)c1ccccc1", "growth inhibition": "6.55% (inactive)"}, {"compound": "COc1cc(NC(C)CNC(C)C)c2ncccc2c1", "note": "(stereo not drawn)", "growth inhibition": "2.1% (inactive)"}, {"compound": "CN(C)C(=O)C(NCCO)c1ccccc1", "note": "(stereo not drawn)", "growth inhibition": "0.3% (inactive)"}, {"compound": "CCN(CC)CCCNc1ncc(C)c2[nH]c3ccncc3c12", "growth inhibition": "12.1% (inactive)"}, {"compound": "C/C=C/C(O)CCCC", "note": "(stereo not drawn)", "growth inhibition": "-7.2% (inactive)"}, {"compound": "Cc1ccc(C)c(NC(=O)C(=O)C2C(=O)N(c3ccccc3)N=C2N)c1", "note": "(stereo not drawn)", "growth inhibition": "-14% (inactive)"}, {"compound": "Cn1c2cc(Cl)c(Cl)cc2nc2cc3c(cc21)c(Cl)c(=O)c1cc2cc(Cl)c(Cl)cc2cc13", "growth inhibition": "20.3% (inactive)"}, {"compound": "COC(=O)c1ccc(SCCC(=O)CNc2nc(N)nc(N)c2[N+](=O)[O-])cc1", "growth inhibition": "3.15% (inactive)"}, {"compound": "Cc1cc(Cl)cc(Cl)c1OCC(=O)O", "growth inhibition": "0.05% (inactive)"}, {"compound": "NC(=O)c1ccccc1O", "growth inhibition": "15.2% (inactive)"}, {"compound": "C/C(=N/NC(N)=O)C1c2ccccc2Cc2ccccc21", "growth inhibition": "-8.15% (inactive)"}, {"compound": "O=C(O/N=C(\\c1ccccc1)C(Br)c1ccccc1)c1ccccc1", "note": "(stereo not drawn)", "growth inhibition": "-2.55% (inactive)"}, {"compound": "N#CC1(C(c2cccc3ccccc23)c2cccc3ccc4ccccc4c23)CC(=O)OC1=O", "note": "(stereo not drawn)", "growth inhibition": "9.65% (inactive)"}]}]}
